# Inconclusive results are not listed. Activity calls are given as the source filed them. Unless noted, the call rests on the fitted dose curve.
# Assay: Primary qHTS for small molecule stabilizers of the endoplasmic reticulum resident proteome: Secreted ER Calcium Modulated Protein (SERCaMP) assay (AID 1508630; active means well fitted inhibition curve with a large enough effect)
# Details: SH-SY5Y GLuc-SERCaMP (Gaussia luciferase released on ER calcium loss) secretion, thapsigargin, luminescence; series mostly up to 38.4 µM; activity change, negative = inhibition: at the top concentration
# Method in brief: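 GLuc-SERCaMP-expressing SH-SY5Y cells, pretreated 16 h with compound, are challenged with thapsigargin to empty ER calcium stores; after 4 h, coelenterazine is added directly to the medium and luminescence is imaged.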
# On the % scale 0 is the no-effect control and ±100 the full control effect.
row,Structure (SMILES),"activity change, negative = inhibition"
1,C[N+]1([O-])CCC[C@@H]1c1cccnc1 (stereo partly drawn),80.1% (inactive)
2,NCCc1ccccc1,15.5% (inactive)
3,CNCC/C=C/c1cccnc1,17.3% (inactive)
4,COc1ccc(CCN)cc1,15.4% (inactive)
5,C[C@H]1CC[C@@H]2N(C1)C[C@H]1[C@@H]3C[C@H]4[C@@H](CC(=O)[C@H]5C[C@@H](O)CC[C@@]54C)[C@@H]3CC[C@H]1[C@]2(C)O,5.15% (inactive)
6,CN1CCCCC1c1cccnc1 (stereo not drawn),-6.28% (inactive)
7,CCN1C[C@]2(COC(=O)c3ccccc3N3C(=O)CC(C)C3=O)CC[C@H](OC)[C@@]34C5C[C@@H]6[C@@H](OC)C[C@@](O)(C5[C@H]6OC)[C@](O)([C@@H](OC)C23)[C@@H]14 (stereo partly drawn),34.4% (inactive)
8,Cn1cccc1-c1cccnc1,-27.1% (inactive)
9,CN(CCCC(=O)c1cccnc1)N=O,-9.27% (inactive)
10,c1cncc(C2CCCN2)c1 (stereo not drawn),-14.7% (inactive)

# Assay: Cytotoxicity counterscreen for inhibitors of SARS-CoV-2 cell entry (AID 1645845); further: nearly all actives have a fitted effect of over 50% in size
# Details: cell viability (SARS-CoV-2 entry assay cells); series mostly up to 57.1 µM; activity change, negative = cytotoxicity: at the top concentration
# Method in brief: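 HEK293-ACE2 cells (Expi293F stably expressing human ACE2) seeded overnight, then compound for 1 h plus 48 h at 37C. Viability as ATP content by luminescence; normalized to wells with cells and media-only wells.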
Structure (SMILES),Potency,"activity change, negative = cytotoxicity",outcome
NCC1CCC(C(=O)O)CC1 (stereo not drawn),inactive,,
O=C(O)C(O)Cc1ccc(O)c(O)c1 (stereo not drawn),,-8.21% [at 114 µM] (inactive),
CC(/C=C/C=C(\C)C(=O)O[C@@H]1O[C@H](CO[C@@H]2O[C@H](CO)[C@@H](O)[C@H](O)[C@H]2O)[C@@H](O)[C@H](O)[C@H]1O)=C\C=C\C=C(C)\C=C\C=C(/C)C(=O)O[C@@H]1O[C@H](CO[C@@H]2O[C@H](CO)[C@@H](O)[C@H](O)[C@H]2O)[C@@H](O)[C@H](O)[C@H]1O,,,inactive
O=c1cc(-c2ccccc2)oc2cc(O)c(O)c(O)c12,,-24.2% (inactive),
O=C(Nc1c(Cl)cncc1Cl)c1ccc(OC(F)F)c(OCC2CC2)c1,inactive,,
CN1C2CCC1CC(OC(=O)C(CO)c1ccccc1)C2 (stereo not drawn),,,inactive
CC1=C(/C=C/C(C)=C/C=C/C(C)=C/C=C/C=C(C)/C=C/C=C(C)/C=C/C2=C(C)C[C@@H](O)CC2(C)C)C(C)(C)C[C@H](O)C1,,-14% (inactive),
C[C@@H](O)[C@H]1C(=O)N2C(C(=O)OCOC(=O)C(C)(C)C)=C(SC3CN(C4=NCCS4)C3)[C@H](C)[C@H]12,,,inactive
CC(CC=O)CCCC(C)(C)O (stereo not drawn),,0.544% (inactive),
O=c1c(O)c(-c2ccc(O)c(O)c2)oc2cc(O)ccc12,,-4.62% (inactive),
C[Se]CC[C@H](N)C(=O)O,,,inactive [at 27.1 µM]
Cc1cc(O)c2c(c1)O[C@@]1(C)CC[C@H]3C(C)(C)CCCC34CO[C@@H]2[C@H]41 (stereo partly drawn),,-14.4% (inactive),
COc1cc2c(c(OC)c1OC)-c1c(cc3c(c1OC)OCO3)C[C@H](C)[C@@](C)(O)C2,,4.3% (inactive),

# From PubChem BioAssay (NCATS)
